# Results from PubChem BioAssay.
# Several values for one entry are separate records, joined by “and”; a condition that tells them apart may be missing. Identical values can stand only once. Activity calls are given as the source filed them.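 How the source made its calls, unless noted: active means inhibition at or above 50% relative to wild type and mutant plate controls; inactive means inhibition below 50%.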
# Tests used:
# [1] = inhibitors of TNFa-induced NFkB p65 translocation, primary screen, imaging, HUVEC, MLSMR starter and 10KST1 sets (AID 438;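 active means inhibition above 20% together with a positive visual image hit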;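 further: compound added about 3h40 before a 20 min TNFalpha stimulation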;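 on inhibition: signal is the nuclear over cytoplasmic p65 intensity ratio per well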); conditions: HUVEC TNFa-induced p65 nuclear translocation; cell count: measured here: nuclei count (cytotoxicity indicator), at 2.08 µM; inhibition: at 2 µM, stronger effect = higher value, 0% TNFa-plus-vehicle, 100% no-TNFa wells
# [2] = reduction of polyQ htt aggregates in cells – imaging, exon1htt(103Q)mCFP cells, high-content imaging, primary screen (AID 483;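 active means visual image review flags a hit and inhibition of aggregation exceeds 20%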;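 further: compound exposure lasted 3 days before fixation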;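 on nuclei count: percent of the per-plate median nuclei count of sample wells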); conditions: exon1htt(103Q)mCFP cell line, aggregate imaging, at 2 µM; inhibition of aggregation: stronger effect = higher value; nuclei count: measured here: cell count, toxicity
# [3] = endothelial E-selectin expression blockers – imaging, HUVEC, immunofluorescence, MLSMR starter and 10KST1 sets, primary screen (AID 487;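 active means visually confirmed hit in the image check and inhibition above 20%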;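 on inhibition: signal is fraction of cell area covered by stained E-selectin grains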;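 on nuclei count: 100% = median nuclei count of all wells on the same plate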); conditions: HUVEC TNFalpha-induced E-selectin immunofluorescence imaging, at 2 µM; inhibition: stronger effect = higher value; nuclei count: measured here: cell number, toxicity
# [4] = Primary imaging screen for DUSP6 inhibitors that restore phospho-Erk in transfected HeLa cells, chemical complementation (AID 609;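 active means compounds giving at least 50% inhibition in the cell-based MKP-3 phosphatase rescue imaging test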;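 on inhibition: phospho-Erk level distribution per well compared with pooled transfected vehicle control wells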); conditions: HeLa MKP-3 transfected, phospho-Erk imaging KS statistic, at 10 µM, cells stimulated with TPA for 15 min
# [5] = target: Dual specificity protein phosphatase 6 (Homo sapiens) (UniProt Q16828); assay: as above; conditions: HeLa MKP-3 transfected, phospho-Erk imaging KS statistic; at 10 µM; stronger effect = higher value; cells stimulated with TPA for 15 min
# [6] = target: Voltage-gated potassium channel subunit beta-2 (Rattus norvegicus) (UniProt P62483); assay: inhibitors of rat Kvbeta2 reductase activity – biochemical, NADPH fluorescence, primary screen (AID 622;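 active means fluorescence slope higher than the sample average by over 3 SD, cut at about -0.22 in these data, passing the limit was not always enough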;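 further: slope of raw intensity against log time taken from 70 to 1610 s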); conditions: recombinant KvBeta, 4-cyanobenzaldehyde reduction, at 10 µM, stronger effect = higher value
# [7] = target: Voltage-gated potassium channel subunit beta-2 (Rattus norvegicus) (UniProt P62483); assay: enhancers of rat Kvbeta2 NADPH turnover – biochemical, NADPH fluorescence, primary screen (AID 623;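 active means NADPH fluorescence slope more negative than the mean of all samples by about 3 SD, 99.7% confidence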;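 further: fluorescence intensity change per second fitted from 20 to 320 s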); conditions: Recombinant KvBeta, NADPH fluorescence decrease slope, 10 min; at 10 µM; stronger effect = lower value
# [8] = target: Alpha-2C adrenergic receptor (Homo sapiens) (UniProt P18825); assay: compounds altering alpha2C-coupled GIRK flux – cell-based, HEK293 alpha2C/GIRK1/2, thallium flux, primary screen (AID 624;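 active means fluorescence slope after compound addition differing from the mean of all screened samples at 99.7% confidence, in either direction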;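 further: slope of fluorescence ratio to pre-addition baseline per second over 15 to 24 s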); conditions: thallium flux BTC fluorescence, at 10 µM, actives lie on both sides
# [9] = inhibitors of larval lipid processing in zebrafish, primary screen, whole organism, PED6 fluorescence, gall bladder and intestine (AID 686;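 active means a full or partial loss of lipid-probe fluorescence in the fish gall bladder, intestine or both, judged by eye; inactive means no fluorescence loss, or compound toxic to the fish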;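 further: larvae 5 to 7 days old with five fish per well; signal comes from phospholipase A2 cleavage of quenched PED6 carried via bile; overnight exposure to compound and PED6 before scoring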); conditions: Zebrafish larvae PED6 lipid processing, fluorescence scoring; screened at 20 µM (by protocol)
# [10] = loss of swimming-algae plug formation – whole organism, Chlamydomonas reinhardtii, WT vs cilia-less mutant, absorbance, 96-well, primary screen (AID 463189); conditions: Chlamydomonas reinhardtii gravitaxis, OD600 absorbance, 2 days; at 10 µM; stronger effect = higher value;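 further: 0% = wild type cc124 cells in DMSO and 100% = ciliumless bld1 mutant cells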
# [11] = blockers of RIG-like receptor reporter activation – cell-based, Sendai virus stimulus, luciferase, 10K MLSCN set, TLR/RLR signaling modifier project, primary screen (AID 602276;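 active means inhibition at or above 50% at 10 µM; inactive means inhibition below 50%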;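 further: firefly luciferase from ISG56 promoter only with Renilla not read in this screen; 0% = Sendai virus plus DMSO and 100% = medium plus DMSO without virus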); conditions: HEK293 RL24 IRF3 luciferase reporter, at 10 µM, stronger effect = higher value
# [12] = TLR3 IRF3 reporter activation blockers – cell-based, poly I:C stimulus, luciferase, 10K MLSCN set, primary screen (AID 602277;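 active means inhibition of the reporter signal at or above 50%; inactive means inhibition below 50%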); conditions: HEK293-TLR3 RL24 IRF3 luciferase reporter, at 10 µM, stronger effect = higher value
# [13] = measured here: cell density z-score
# [14] = measured here: nuclear c-Myc green intensity z-score
# [15] = measured here: nuclear pErk red intensity z-score, stronger effect = higher value
# Voltage-gated potassium channel subunit beta-2 (Rattus norvegicus), sequence (P62483 whole entry, looked up): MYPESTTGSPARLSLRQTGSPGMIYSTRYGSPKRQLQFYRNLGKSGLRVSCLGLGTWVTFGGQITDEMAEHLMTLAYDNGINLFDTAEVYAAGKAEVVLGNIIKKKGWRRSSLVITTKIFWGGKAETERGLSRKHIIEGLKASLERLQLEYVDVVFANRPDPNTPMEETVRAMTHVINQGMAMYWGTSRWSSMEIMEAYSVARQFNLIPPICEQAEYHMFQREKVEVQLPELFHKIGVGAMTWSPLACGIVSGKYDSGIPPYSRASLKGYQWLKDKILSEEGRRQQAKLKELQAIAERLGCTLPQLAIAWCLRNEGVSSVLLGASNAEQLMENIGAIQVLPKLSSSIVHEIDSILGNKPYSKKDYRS
# Dual specificity protein phosphatase 6 (Homo sapiens), sequence (Q16828 whole entry, looked up): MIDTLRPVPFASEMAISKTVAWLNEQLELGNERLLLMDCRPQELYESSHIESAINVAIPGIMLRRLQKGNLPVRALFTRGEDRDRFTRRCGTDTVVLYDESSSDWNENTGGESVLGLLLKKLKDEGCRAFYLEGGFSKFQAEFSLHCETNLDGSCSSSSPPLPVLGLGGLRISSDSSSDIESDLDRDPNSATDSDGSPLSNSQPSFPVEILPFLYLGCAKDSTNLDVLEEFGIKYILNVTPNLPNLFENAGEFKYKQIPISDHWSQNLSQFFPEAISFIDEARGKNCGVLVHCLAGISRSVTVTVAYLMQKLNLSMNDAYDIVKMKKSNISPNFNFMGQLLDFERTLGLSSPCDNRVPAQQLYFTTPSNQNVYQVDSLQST
# Alpha-2C adrenergic receptor (Homo sapiens), sequence (P18825 whole entry, looked up): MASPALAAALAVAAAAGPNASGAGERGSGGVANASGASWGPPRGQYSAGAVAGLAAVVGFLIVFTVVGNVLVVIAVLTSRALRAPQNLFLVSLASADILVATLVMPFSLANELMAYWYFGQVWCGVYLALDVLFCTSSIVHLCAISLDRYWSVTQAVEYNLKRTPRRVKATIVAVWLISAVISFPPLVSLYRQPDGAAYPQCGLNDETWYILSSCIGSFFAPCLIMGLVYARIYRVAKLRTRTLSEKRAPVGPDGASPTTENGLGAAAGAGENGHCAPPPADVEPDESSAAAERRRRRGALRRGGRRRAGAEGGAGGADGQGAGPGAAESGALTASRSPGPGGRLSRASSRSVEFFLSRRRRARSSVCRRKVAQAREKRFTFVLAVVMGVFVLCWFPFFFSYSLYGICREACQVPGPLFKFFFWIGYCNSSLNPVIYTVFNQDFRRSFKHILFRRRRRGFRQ
Structure (SMILES),cell count [1],inhibition [1],inhibition of aggregation [2],nuclei count [2],inhibition [3],nuclei count [3],"z-score [4, 13]","z-score [4, 14]","z-score [4, 15]",inhibition [5],fluorescence slope [6],NADPH fluorescence slope [7],slope [8],outcome [9],inhibition [10],inhibition [11],inhibition [12]
Cc1c(Cl)cccc1Nc1ccccc1C(=O)O,612,-8.8% (inactive),17.9% (inactive),108%,-156% (inactive),129%,-0.93,-0.312,1.31,5.42% (inactive),-0.466 (inactive),-4.7e-06 (inactive),0.00655 (inactive),inactive,-6.31% (inactive),4.32% (inactive),19.5% (inactive)
C/C=C(/C(=C/C)c1ccc(O)cc1)c1ccc(O)cc1,603,-14.5% (inactive),10.1% (inactive),112%,-76% (inactive),132%,-0.991,-0.543,0.777,13.3% (inactive),-0.459 (inactive),-5.4e-05 (inactive),0.00464 (inactive),inactive,25.6% (inactive),8.63% (inactive),33.1% (inactive)
CC1CCc2cc(F)cc3c(O)c(C(=O)NCC4CCCO4)c(=O)n1c23 (stereo not given),553,2.6% (inactive),1.2% (inactive),83.8%,-28.6% (inactive),134%,-0.0424,-0.796,-0.351,-8.76% (inactive),-0.395 (inactive),1.7e-06 (inactive),0.0054 (inactive),inactive,11.8% (inactive),4.8% (inactive),8.44% (inactive)
NS(=O)(=O)c1ccc(C(=O)O)cc1,662,-3.9% (inactive),7.9% (inactive),106%,-60.6% (inactive),124%,1.84,-0.0127,-1.63,31.1% (inactive),-0.499 (inactive),3.5e-06 (inactive),0.00388 (inactive),inactive,24.6% (inactive),-11.5% (inactive),-18% (inactive)
C[C@]12CCC(=O)C=C1CC[C@@H]1[C@@H]2CC[C@@]2(C)[C@H]1CC[C@]2(O)C(=O)CO,695,0.6% (inactive),27.5% (inactive),102%,-97.9% (inactive),125%,0.881,0.613,-1.07,8% (inactive),-0.52 (inactive),-6.8e-05 (inactive),0.00434 (inactive),inactive,-0.27% (inactive) and -16.6% (inactive),5.65% (inactive),35.1% (inactive)
